Data as given in PubChem BioAssay (NCI).
The panel holds about 83,000 compounds, 20% with a hit somewhere; the sample as a whole holds those more often.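 For each line, cells grew in 96-well plates with the test compound present at a single concentration for 48 hours.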 Calls of active or inactive are those of the source. Rule for the calls: active = growth percent below 10; inactive = the rest.

tested on: MDA-MB-468 breast; assay: NCI-60 one-dose screen, 48 h (100 = growth as untreated, 0 = no growth, -100 = all killed); conditions: 10 µM unless noted

Compound	growth
NS(=O)(=O)Oc1ccc(NC(=O)C23CC4CC(CC(C4)C2)C3)cc1Cl	103% (inactive)
CCOC(=O)c1c(NCC(=O)Nc2ccc(Br)cc2)sc2c1CCCC2	7.05% (active)
CC(C)C1(C(C)C)NC(=O)NC1=O	101% (inactive)
C=CCn1c(SCC(=O)Nc2ccc(OC)cc2)nnc1-c1ccc(Cl)cc1	81% (inactive)
COc1ccc(-c2nc(-c3ccccc3)c(-c3ccccc3)[nH]2)cc1OC1CCCCC1	73.1% (inactive)
